# Assay results published in publication PMC5540273 (PLoS ONE, 2017).
# What was measured:
# Conditions in all cases: concentration: 1 μM,replicates: in singlicate; n = 1
# [1] = tested on: TNNI3K
# [2] = tested on: T1, TRKA
# T1 construct: gene NTRK1
# [3] = tested on: TRKB
# [4] = tested on: T2, TRKC
# T2 construct: gene NTRK3
# [5] = tested on: TRPM6
# [6] = tested on: TSSK1B
# [7] = tested on: TSSK3
# [8] = tested on: TTK
# [9] = tested on: TXK
# [10] = tested on: TYK2(JH1domain-catalytic)
# [11] = tested on: TYK2(JH2domain-pseudokinase)
# [12] = tested on: TYRO3
# [13] = tested on: ULK1
# [14] = tested on: ULK2
# [15] = tested on: ULK3
# [16] = tested on: T3, VEGFR2
# T3 construct: gene KDR
# [17] = tested on: T4, VPS34
# T4 construct: gene PIK3C3
# [18] = tested on: VRK2
# [19] = tested on: WEE1
# [20] = tested on: WEE2
# 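Also: KINOMEscan kinase panel screen.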
SMILES,%Inh [1],%Inh [2],%Inh [3],%Inh [4],%Inh [5],%Inh [6],%Inh [7],%Inh [8],%Inh [9],%Inh [10],%Inh [11],%Inh [12],%Inh [13],%Inh [14],%Inh [15],%Inh [16],%Inh [17],%Inh [18],%Inh [19],%Inh [20]
NC(=O)c1cc(-c2ccccc2)cc2c(C3CCNCC3)c[nH]c12 [GSK301362],10%,51%,0%,4%,33%,27%,22%,24%,0%,69%,99.7%,1%,23%,29%,18%,0%,0%,0%,14%,11%
C[C@@H](Oc1cc(-c2cnn(C3CCNCC3)c2)cnc1N)c1c(Cl)ccc(F)c1Cl,88%,99.9%,99.7%,–,21%,0%,0%,0%,41%,84%,43%,–,67%,53%,32%,22%,0%,11%,0%,0%
Cc1occc1-c1nc(N)c(OC[C@@H](N)Cc2c[nH]c3ccccc23)cc1-c1cc2c(C)n[nH]c2cn1 [GSK1660450],20%,3%,0%,0%,22%,20%,5%,32%,43%,3%,0%,0%,33%,22%,11%,0%,18%,90.1%,0%,15%
CCN(CC)CCOc1ccc(Nc2ncc3cc(-c4c(Cl)cccc4Cl)c(=O)n(C)c3n2)cc1 [SB-601273],100%,100%,43%,92.9%,48%,56%,24%,59%,99.5%,96.7%,25%,100%,92.4%,95.2%,59%,97.6%,44%,46%,99.9%,99.7%
CNC(=O)c1ccccc1Sc1ccc2c(/C=C/c3ccccn3)n[nH]c2c1,0%,77%,15%,0%,0%,0%,1%,0%,0%,0%,0%,0%,20%,58%,–,99.9%,3%,0%,0%,–
CN(C)CC(O)COc1ccc(Nc2nccc(-c3cnn4nc(N5CCOCC5)ccc34)n2)cc1 (centres unmarked) [GW767488],0%,81%,31%,45%,33%,5%,65%,57%,3%,66%,97.3%,10%,98.8%,96.3%,61%,20%,95.4%,0%,8%,0%
O=C(NCCNc1ccnc(NCc2ccc(F)cc2)n1)c1cc2ccccc2s1 [GSK1379944],69%,0%,0%,22%,1%,16%,4%,0%,11%,2%,10%,4%,3%,0%,0%,0%,0%,0%,3%,19%
Cl.Cl.NC[C@H](CC1CCCCC1)NC(=O)c1cc(Br)c(-c2ccnc3[nH]ccc23)s1 [GSK1581427],0%,84%,64%,57%,8%,58%,3%,21%,1%,13%,5%,0%,28%,0%,10%,7%,0%,0%,3%,10%
CCN(CC)CCCCNc1ncc2cc(-c3c(Cl)cccc3Cl)c(NC(=O)NC(C)(C)C)nc2n1,91.5%,90%,55%,45%,0%,0%,0%,2%,47%,7%,0%,8%,0%,29%,0%,90.4%,12%,0%,3%,3%
Cc1cc(C(=O)Nc2ccc(Oc3ccc4nc(NC(=O)C5CC5)cn4n3)cc2)nn1-c1ccccc1,14%,100%,64%,12%,0%,0%,0%,26%,22%,15%,0%,37%,0%,0%,0%,–,0%,0%,15%,7%
CCn1c(-c2nonc2N)nc2c(C#CC(C)(C)O)nc(OCCN)cc21.Cl.Cl [GSK902056],0%,0%,0%,0%,0%,23%,85%,0%,36%,17%,9%,0%,33%,0%,13%,0%,0%,0%,6%,15%
CC(C)N1C(=O)Cc2cc(Nc3ncc(C(F)(F)F)c(NCc4cccc(S(C)(=O)=O)c4)n3)ccc21,0%,96.7%,84%,62%,4%,0%,0%,99.1%,0%,92.2%,29%,0%,60%,54%,59%,74%,55%,39%,38%,7%
CC(C)Nc1cc(-c2ccc3c(N)n[nH]c3c2)nc(N)n1 [GSK2221681],0%,0%,0%,0%,13%,1%,58%,24%,0%,0%,8%,0%,76%,22%,9%,4%,0%,0%,8%,0%
C=CC(=O)Nc1cc2c(Nc3ccc(F)c(Cl)c3)ncnc2cc1OCCCN1CCOCC1 [GW781483],0%,47%,4%,18%,0%,0%,47%,0%,82%,25%,21%,29%,0%,17%,14%,0%,6%,0%,0%,20%
Nc1nc(Nc2ccccc2)cc(-c2ccc3c(N)n[nH]c3c2)n1 [GSK2225749],0%,30%,0%,0%,0%,2%,24%,24%,0%,46%,45%,0%,92.8%,62%,16%,5%,3%,0%,0%,0%
CN(C)CCOc1ccc(-c2cc(-c3c[nH]nc3-c3ccccn3)ccn2)cc1 [GW835314],12%,0%,0%,32%,2%,0%,0%,0%,8%,31%,21%,8%,0%,31%,4%,6%,0%,0%,0%,11%
COc1ccc(C[C@@H](CN)NC(=O)c2cc(Br)c(-c3ccnc4[nH]ccc34)s2)cc1.Cl.Cl [GSK1389063],27%,91.8%,90.8%,90.3%,0%,28%,12%,23%,30%,82%,23%,0%,40%,16%,12%,58%,35%,47%,0%,18%
Cl.Oc1cc(-c2nc(-c3ccccc3)[nH]c2-c2ccncc2)ccc1Cl [SB-386023],14%,19%,6%,12%,23%,0%,0%,29%,42%,0%,0%,58%,7%,25%,25%,20%,14%,0%,0%,11%
Cc1ccc(-n2nc(C(C)(C)C)cc2NC(=O)Nc2ccc(OCCN3CCOCC3)c3ccccc23)cc1 [GW839464],0%,32%,70%,–,0%,10%,0%,31%,13%,0%,0%,37%,0%,0%,0%,37%,21%,0%,0%,14%
